Measurements as given in PubChem BioAssay (NCATS).
Inconclusive results are not listed. The source made the active and inactive calls. Calls follow the shape of the dose curve; as a rule, active = well fitted inhibition curve with a large enough effect; inconclusive = small, poorly fitted or top-dose-only effect; inactive = flat fitted curve, though single readings scatter.

Assays:
[1] = qHTS profiling for inhibitors of Plasmodium falciparum proliferation (AID 504749);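 also: 0% = DMSO vehicle and full inhibition = artemisinin control; nearly all actives have a fitted effect of over 60% in size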; details: P. falciparum in erythrocytes, SYBR Green DNA, 72 h
In short: (§1)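 SYBR Green fluorescence of parasite DNA, read after lysis and overnight dark incubation, measured growth over 72 h in erythrocyte culture at 0.3% parasitemia and 2.5% hematocrit. Data normalised to DMSO and 0.29 uM artemisinin, with plate-drift correction.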

3D7 = assay: as above; details: P. falciparum in erythrocytes, SYBR Green DNA, 72 h; series mostly up to 28.7 µM
In short: as §1

7G8 = assay: as above; details: P. falciparum in erythrocytes, SYBR Green DNA, 72 h; series mostly up to 28.7 µM
In short: as §1

AA1029 = assay: as above; details: P. falciparum in erythrocytes, SYBR Green DNA, 72 h; series mostly up to 28.7 µM
In short: as §1

AS120 = assay: as above; details: P. falciparum in erythrocytes, SYBR Green DNA, 72 h; series mostly up to 28.7 µM
In short: as §1

ATS189 = assay: as above; details: P. falciparum in erythrocytes, SYBR Green DNA, 72 h; series mostly up to 28.7 µM
In short: as §1

ATS95 = assay: as above; details: P. falciparum in erythrocytes, SYBR Green DNA, 72 h; series mostly up to 28.7 µM
In short: as §1

C2A = assay: as above; details: P. falciparum in erythrocytes, SYBR Green DNA, 72 h; series mostly up to 28.7 µM
In short: as §1

CP185 = assay: as above; details: P. falciparum in erythrocytes, SYBR Green DNA, 72 h; series mostly up to 28.7 µM
In short: as §1

CP191 = assay: as above; details: P. falciparum in erythrocytes, SYBR Green DNA, 72 h; series mostly up to 28.7 µM
In short: as §1

CP192 = assay: as above; details: P. falciparum in erythrocytes, SYBR Green DNA, 72 h; series mostly up to 28.7 µM
In short: as §1

CP194 = assay: as above; details: P. falciparum in erythrocytes, SYBR Green DNA, 72 h; series mostly up to 28.7 µM
In short: as §1

CP201 = assay: as above; details: P. falciparum in erythrocytes, SYBR Green DNA, 72 h; series mostly up to 28.7 µM
In short: as §1

CP203 = assay: as above; details: P. falciparum in erythrocytes, SYBR Green DNA, 72 h; series mostly up to 28.7 µM
In short: as §1

CP211 = assay: as above; details: P. falciparum in erythrocytes, SYBR Green DNA, 72 h; series mostly up to 28.7 µM
In short: as §1

CP215 = assay: as above; details: P. falciparum in erythrocytes, SYBR Green DNA, 72 h; series mostly up to 28.7 µM
In short: as §1

CP217 = assay: as above; details: P. falciparum in erythrocytes, SYBR Green DNA, 72 h; series mostly up to 28.7 µM
In short: as §1

CP237 = assay: as above; details: P. falciparum in erythrocytes, SYBR Green DNA, 72 h; series mostly up to 28.7 µM
In short: as §1

CP238 = assay: as above; details: P. falciparum in erythrocytes, SYBR Green DNA, 72 h; series mostly up to 28.7 µM
In short: as §1

CP247 = assay: as above; details: P. falciparum in erythrocytes, SYBR Green DNA, 72 h; series mostly up to 28.7 µM
In short: as §1

[2] = at 28.7 µM (top of the series), parasite line A
[3] = at 28.7 µM (top of the series), parasite line B

CSc1ccc(C(=O)c2[nH]c(=O)[nH]c2C)cc1
inactive: activity, negative = inhibition [1, 2] 9.87% | activity, negative = inhibition [1, 3] 9.86% | Potency (3D7) | Potency (7G8) | Potency (AA1029) | Potency (AS120) | Potency (ATS189) | Potency (ATS95) | Potency (C2A) | Potency (CP185) | Potency (CP191) | Potency (CP192) | Potency (CP194) | Potency (CP201) | Potency (CP203) | Potency (CP211) | Potency (CP215) | Potency (CP217) | Potency (CP237) | Potency (CP238) | Potency (CP247)

Cc1cc(C)c(/C=C2\C(=O)Nc3ccccc32)[nH]1
inactive: activity, negative = inhibition [1, 2] 2.71% | activity, negative = inhibition [1, 3] 10.1% | Potency (3D7) | Potency (7G8) | Potency (AA1029) | Potency (AS120) | Potency (ATS189) | Potency (ATS95) | Potency (C2A) | Potency (CP185) | Potency (CP191) | Potency (CP192) | Potency (CP194) | Potency (CP201) | Potency (CP203) | Potency (CP211) | Potency (CP215) | Potency (CP217) | Potency (CP237) | Potency (CP238) | Potency (CP247)

CCCCOCCOCCOCc1cc2c(cc1CCC)OCO2
inactive: activity, negative = inhibition [1, 2] 4.14% | activity, negative = inhibition [1, 3] 5.71% | Potency (3D7) | Potency (7G8) | Potency (AA1029) | Potency (AS120) | Potency (ATS189) | Potency (ATS95) | Potency (C2A) | Potency (CP185) | Potency (CP191) | Potency (CP192) | Potency (CP194) | Potency (CP201) | Potency (CP203) | Potency (CP211) | Potency (CP215) | Potency (CP217) | Potency (CP237) | Potency (CP238) | Potency (CP247)

Cc1ccc(S(=O)(=O)NC(=O)NN2CCCCCC2)cc1
inactive: activity, negative = inhibition [1, 2] -5.36% | activity, negative = inhibition [1, 3] 12.1% | Potency (3D7) | Potency (7G8) | Potency (AA1029) | Potency (AS120) | Potency (ATS189) | Potency (ATS95) | Potency (C2A) | Potency (CP185) | Potency (CP191) | Potency (CP192) | Potency (CP194) | Potency (CP201) | Potency (CP203) | Potency (CP211) | Potency (CP215) | Potency (CP217) | Potency (CP237) | Potency (CP238) | Potency (CP247)

CC(C)(Oc1ccc(CCNC(=O)c2ccc(Cl)cc2)cc1)C(=O)O
inactive: activity, negative = inhibition ([1]; at 12.8 µM (top of the series), parasite line A) -1.93% | activity, negative = inhibition ([1]; at 12.8 µM (top of the series), parasite line B) -2.04% | Potency (3D7) | Potency (7G8) | Potency (AA1029) | Potency (AS120) | Potency (ATS189) | Potency (ATS95) | Potency (C2A) | Potency (CP185) | Potency (CP191) | Potency (CP192) | Potency (CP194) | Potency (CP201) | Potency (CP203) | Potency (CP211) | Potency (CP215) | Potency (CP217) | Potency (CP237) | Potency (CP238) | Potency (CP247)
